# Test results reported in publication PMC11062922 (Nature Chemical Biology, 2023).
# Where two headings read alike, the source gives them in different places.
# Legend:
# Settings in all cases: read-out: apparent Kd, n = 1
# MAP2K5 = system: MAP2K5
# MAP4K4 = system: MAP4K4
# MAPK9 = system: MAPK9
# PIM3 = system: PIM3
# PRKAG2 = system: PRKAG2
# PRKCA = system: PRKCA
# PRKX = system: PRKX
# RPS6KA3 = system: RPS6KA3
# [1] = compound concentrations:100 nM and 1000 nM (sheet 'Lestaurtinib' of Supplementary Table 1),run:Lestaurtinib_02566_R1,Plate:MR014
# [2] = compound concentrations:100 nM and 1000 nM (sheet 'Lestaurtinib' of Supplementary Table 1),run:Lestaurtinib_02724_R3,Plate:MR021
# [3] = compound concentrations:100 nM and 1000 nM (sheet 'Lestaurtinib' of Supplementary Table 1),run:Lestaurtinib_02748_R3,Plate:MR024
# [4] = compound concentrations:100 nM and 1000 nM (sheet 'Lestaurtinib' of Supplementary Table 1),run:Lestaurtinib_02381_R2,Plate:MR004
# [5] = compound concentrations:100 nM and 1000 nM (sheet 'Lestaurtinib' of Supplementary Table 1),run:Lestaurtinib_02438_R2,Plate:MR008
# [6] = compound concentrations:100 nM and 1000 nM (sheet 'Lestaurtinib' of Supplementary Table 1),run:Lestaurtinib_02443_R3,Plate:MR009
# [7] = compound concentrations:100 nM and 1000 nM (sheet 'Lestaurtinib' of Supplementary Table 1),run:Lestaurtinib_02724_R1,Plate:MR021
# [8] = compound concentrations:100 nM and 1000 nM (sheet 'Lestaurtinib' of Supplementary Table 1),run:Lestaurtinib_03172_R1,Plate:MR031
# [9] = compound concentrations:100 nM and 1000 nM (sheet 'Lestaurtinib' of Supplementary Table 1),run:Lestaurtinib_02748_R1,Plate:MR024
# [10] = compound concentrations:100 nM and 1000 nM (sheet 'Lestaurtinib' of Supplementary Table 1),run:Lestaurtinib_02487_R1,Plate:MR012
substance,measurement,setting,value
Lestaurtinib,potency estimated from few doses,MAP2K5; [1],1960 nM
same,potency estimated from few doses,MAP2K5; [2],1790 nM
same,potency estimated from few doses,MAP2K5; [3],1820 nM
same,potency estimated from few doses,"MAP2K5; compound concentrations:100 nM and 1000 nM (sheet 'Lestaurtinib' of Supplementary Table 1),run:Lestaurtinib_02766_R1,Plate:MR027",2210 nM
same,potency estimated from few doses,MAP4K4; [4],2240 nM
same,potency estimated from few doses,MAP4K4; [5],1430 nM
same,potency estimated from few doses,"MAP4K4; compound concentrations:100 nM and 1000 nM (sheet 'Lestaurtinib' of Supplementary Table 1),run:Lestaurtinib_02443_R2,Plate:MR009",1700 nM
same,potency estimated from few doses,"MAP4K4; compound concentrations:100 nM and 1000 nM (sheet 'Lestaurtinib' of Supplementary Table 1),run:Lestaurtinib_02473_R2,Plate:MR010",1820 nM
same,potency estimated from few doses,"MAP4K4; compound concentrations:100 nM and 1000 nM (sheet 'Lestaurtinib' of Supplementary Table 1),run:Lestaurtinib_02482_R2,Plate:MR011",1420 nM
same,potency estimated from few doses,MAPK9; [6],1300 nM
same,potency estimated from few doses,MAPK9; [1],1990 nM
same,potency estimated from few doses,"MAPK9; compound concentrations:100 nM and 1000 nM (sheet 'Lestaurtinib' of Supplementary Table 1),run:Lestaurtinib_02572_R1,Plate:MR015",1720 nM
same,potency estimated from few doses,"MAPK9; compound concentrations:100 nM and 1000 nM (sheet 'Lestaurtinib' of Supplementary Table 1),run:Lestaurtinib_02584_R3,Plate:MR017",2260 nM
same,potency estimated from few doses,"MAPK9; compound concentrations:100 nM and 1000 nM (sheet 'Lestaurtinib' of Supplementary Table 1),run:Lestaurtinib_02624_R1,Plate:MR020",1410 nM
same,potency estimated from few doses,MAPK9; [7],2240 nM
same,potency estimated from few doses,"MAPK9; compound concentrations:100 nM and 1000 nM (sheet 'Lestaurtinib' of Supplementary Table 1),run:Lestaurtinib_02752_R3,Plate:MR025",2180 nM
same,potency estimated from few doses,"MAPK9; compound concentrations:100 nM and 1000 nM (sheet 'Lestaurtinib' of Supplementary Table 1),run:Lestaurtinib_02896_R1,Plate:MR030",2120 nM
same,potency estimated from few doses,MAPK9; [8],1900 nM
same,potency estimated from few doses,"MAPK9; compound concentrations:100 nM and 1000 nM (sheet 'Lestaurtinib' of Supplementary Table 1),run:Lestaurtinib_03260_R1,Plate:MR033",1690 nM
same,potency estimated from few doses,PIM3; [9],611 nM
same,potency estimated from few doses,"PIM3; compound concentrations:100 nM and 1000 nM (sheet 'Lestaurtinib' of Supplementary Table 1),run:Lestaurtinib_02748_R2,Plate:MR024",656 nM
same,potency estimated from few doses,PIM3; [3],1430 nM
same,potency estimated from few doses,"PIM3; compound concentrations:100 nM and 1000 nM (sheet 'Lestaurtinib' of Supplementary Table 1),run:Lestaurtinib_02752_R2,Plate:MR025",795 nM
same,potency estimated from few doses,"PIM3; compound concentrations:100 nM and 1000 nM (sheet 'Lestaurtinib' of Supplementary Table 1),run:Lestaurtinib_03260_R2,Plate:MR033",945 nM
same,potency estimated from few doses,"PRKAG2; compound concentrations:100 nM and 1000 nM (sheet 'Lestaurtinib' of Supplementary Table 1),run:Lestaurtinib_02367_R2,Plate:MR003",1350 nM
same,potency estimated from few doses,"PRKAG2; compound concentrations:100 nM and 1000 nM (sheet 'Lestaurtinib' of Supplementary Table 1),run:Lestaurtinib_02367_R3,Plate:MR003",1360 nM
same,potency estimated from few doses,"PRKAG2; compound concentrations:100 nM and 1000 nM (sheet 'Lestaurtinib' of Supplementary Table 1),run:Lestaurtinib_02407_R1,Plate:MR005",888 nM
same,potency estimated from few doses,"PRKAG2; compound concentrations:100 nM and 1000 nM (sheet 'Lestaurtinib' of Supplementary Table 1),run:Lestaurtinib_02407_R3,Plate:MR005",1340 nM
same,potency estimated from few doses,"PRKAG2; compound concentrations:100 nM and 1000 nM (sheet 'Lestaurtinib' of Supplementary Table 1),run:Lestaurtinib_02422_R1,Plate:MR006",629 nM
same,potency estimated from few doses,PRKAG2; [5],1210 nM
same,potency estimated from few doses,"PRKAG2; compound concentrations:100 nM and 1000 nM (sheet 'Lestaurtinib' of Supplementary Table 1),run:Lestaurtinib_02473_R3,Plate:MR010",1240 nM
same,potency estimated from few doses,PRKAG2; [10],352 nM
same,potency estimated from few doses,"PRKAG2; compound concentrations:100 nM and 1000 nM (sheet 'Lestaurtinib' of Supplementary Table 1),run:Lestaurtinib_02566_R3,Plate:MR014",888 nM
same,potency estimated from few doses,PRKAG2; [9],1240 nM
same,potency estimated from few doses,PRKAG2; [8],1370 nM
same,potency estimated from few doses,"PRKCA; compound concentrations:100 nM and 1000 nM (sheet 'Lestaurtinib' of Supplementary Table 1),run:Lestaurtinib_02381_R1,Plate:MR004",2070 nM
same,potency estimated from few doses,"PRKCA; compound concentrations:100 nM and 1000 nM (sheet 'Lestaurtinib' of Supplementary Table 1),run:Lestaurtinib_02381_R3,Plate:MR004",2400 nM
same,potency estimated from few doses,"PRKCA; compound concentrations:100 nM and 1000 nM (sheet 'Lestaurtinib' of Supplementary Table 1),run:Lestaurtinib_02443_R1,Plate:MR009",1990 nM
same,potency estimated from few doses,PRKCA; [6],2450 nM
same,potency estimated from few doses,PRKCA; [10],1720 nM
same,potency estimated from few doses,PRKCA; [2],1760 nM
same,potency estimated from few doses,PRKCA; [9],2320 nM
same,potency estimated from few doses,PRKX; [4],1490 nM
same,potency estimated from few doses,"PRKX; compound concentrations:100 nM and 1000 nM (sheet 'Lestaurtinib' of Supplementary Table 1),run:Lestaurtinib_02487_R2,Plate:MR012",2110 nM
same,potency estimated from few doses,"PRKX; compound concentrations:100 nM and 1000 nM (sheet 'Lestaurtinib' of Supplementary Table 1),run:Lestaurtinib_02487_R3,Plate:MR012",1350 nM
same,potency estimated from few doses,"PRKX; compound concentrations:100 nM and 1000 nM (sheet 'Lestaurtinib' of Supplementary Table 1),run:Lestaurtinib_02768_R1,Plate:MR028",2230 nM
same,potency estimated from few doses,"PRKX; compound concentrations:100 nM and 1000 nM (sheet 'Lestaurtinib' of Supplementary Table 1),run:Lestaurtinib_02802_R3,Plate:MR029",1970 nM
same,potency estimated from few doses,"RPS6KA3; compound concentrations:100 nM and 1000 nM (sheet 'Lestaurtinib' of Supplementary Table 1),run:Lestaurtinib_02339_R3,Plate:MR001",1510 nM
same,potency estimated from few doses,"RPS6KA3; compound concentrations:100 nM and 1000 nM (sheet 'Lestaurtinib' of Supplementary Table 1),run:Lestaurtinib_02438_R1,Plate:MR008",1840 nM
same,potency estimated from few doses,RPS6KA3; [6],1650 nM
same,potency estimated from few doses,RPS6KA3; [10],1150 nM
same,potency estimated from few doses,"RPS6KA3; compound concentrations:100 nM and 1000 nM (sheet 'Lestaurtinib' of Supplementary Table 1),run:Lestaurtinib_02577_R1,Plate:MR016",1760 nM
same,potency estimated from few doses,RPS6KA3; [7],1530 nM
